Screening results (PubChem)
This is a sample that favours compounds with a hit; in the whole collection about 1.2% have one here.
RGS7-Gao reg – human RGS7-Galphao interaction regulation; Multiplexed bead flow cytometry, RGS7-Galphao binding; actives lie on both sides; binding response (% of control), % at 10 µM; P09471; 0.35% of 220,000 active; in the data active = binding response below about 49% or above about 150%; inconclusive = no clear call, values can overlap the other calls; inactive = in between;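 note: fluorescent Galphao held in activated GDP-AlF4 state binding bead-coupled RGS7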
Target sequence (P09471 whole entry, looked up): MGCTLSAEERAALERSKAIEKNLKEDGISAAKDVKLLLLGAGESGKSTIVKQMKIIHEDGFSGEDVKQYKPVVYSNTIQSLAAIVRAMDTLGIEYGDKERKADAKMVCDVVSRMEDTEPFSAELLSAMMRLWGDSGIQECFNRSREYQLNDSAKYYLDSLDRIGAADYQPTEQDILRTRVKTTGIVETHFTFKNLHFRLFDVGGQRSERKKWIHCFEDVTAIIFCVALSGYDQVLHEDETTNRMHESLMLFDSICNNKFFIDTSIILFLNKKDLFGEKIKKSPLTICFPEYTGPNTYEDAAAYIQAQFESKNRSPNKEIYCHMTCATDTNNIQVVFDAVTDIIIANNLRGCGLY
RGS4-Gao reg – human RGS4-Galphao interaction regulation. binding response (% of control), % at 10 µM. 0.33% of 220,000 active. Multiplexed bead flow cytometry, RGS4-Galphao binding; actives lie on both sides. P09471. AID 1415; in the data active = binding response below about 49% or above about 150%; inactive = in between;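 note: fluorescent Galphao activated with aluminum fluoride binding bead-coupled RGS4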
Avidin bead fluor – compound fluoresces at 488/530 nm on avidin beads | compound fluorescence 488/530 nm, flow cytometry; hits give high values | fluorescence (KMESF) at 10 µM | 0.38% of 220,000 active | AID 1775; in the data active = fluorescence above about 47
GSH fluor – GSH bead compound fluorescence profile | GSH beads flow cytometry, compound fluorescence 488/530 nm; hits give high values | fluorescence (KMESF) at 10 µM | 0.25% of 190,000 active | AID 1776; in the data active = fluorescence above about 89;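 note: glutathione beads carrying GST-tagged Bcl family fusion proteins plus one bare bead set; values are compound well signal with DMSO vehicle wells as background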
RGS8-Gao – modulates binding of RGS8 to human Galphao | AID 1423 | response (percent of control binding), % at 10 µM | multiplexed bead flow cytometry; actives lie on both sides | P09471 | 0.34% of 220,000 active; in the data active = response below about 60% or above about 140%; inactive = in between;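 note: Galphao activated as the GDP aluminium fluoride complex binding bead-coupled RGS8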
RGS16-Gao – regulators of human RGS16-Galphao interaction; 0.38% of 220,000 active; bead-based flow cytometry RGS16-Galphao binding, fluorescence; actives lie on both sides; binding response (% of control), % at 10 µM; AID 1441;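 note: Galphao activated by GDP with aluminum fluoride before binding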
Target sequence (O15492 whole entry, looked up): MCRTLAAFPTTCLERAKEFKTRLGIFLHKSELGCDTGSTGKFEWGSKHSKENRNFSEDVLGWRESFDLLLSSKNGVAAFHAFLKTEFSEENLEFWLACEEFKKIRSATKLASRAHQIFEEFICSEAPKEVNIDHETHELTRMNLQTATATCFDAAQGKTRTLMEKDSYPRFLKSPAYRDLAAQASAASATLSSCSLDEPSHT
Target sequence (P09471 whole entry, looked up): as the sequence (P09471 whole entry, looked up) above
RGS-Gao – RGS4-Galphao interaction regulator (human). 99% of 1,600 active. AID 1504. shares compounds with RGS16-Gao. RGS4–Galpha-o binding response, % at 10 µM. multiplexed bead flow cytometry, RGS–Galpha-o binding;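 note: fluorescently labeled Galpha-o bound to GDP with aluminium fluoride binding biotinylated RGS beads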
Avidin counter – interferes with biotinylated probe binding to avidin beads; streptavidin beads, fluorescein-biotin binding, flow cytometry; 1,700 tested, under 10 active; inhibition, % at 10 µM; shares compounds with RGS16-Gao;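 active = inhibition above 50%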;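 note: median green fluorescence of gated singlet beads compared with DMSO control wells; 0% = DMSO wells and 100% = complete loss of bead fluorescence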
RGS8-Gao confirm – confirmation of regulators of human RGS8-Galphao interaction | shares compounds with RGS16-Gao | bead-based flow cytometry RGS8-Galphao binding, fluorescence; actives lie on both sides | binding response (% of control), % at 10 µM | 3% of 1,700 active; in the data active = binding response below about 72% or above about 130%; inactive = in between;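 note: Galphao activated as GDP AlF4 complex before binding bead RGS8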
RGS7-Gao single – RGS7-Galphao interaction regulation, single point confirmation; shares compounds with RGS16-Gao; bead-based flow cytometry RGS7-Galphao binding; actives lie on both sides; response (percent of control binding), % at 10 µM; 7.8% of 1,700 active; AID 1837; in the data active = response below about 75% or above about 130%; inactive = in between;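 note: fluorescent Galphao activated with GDP and aluminum fluoride binding bead-coupled RGS7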
RGS16-Gao conf – confirmation of regulators of human RGS16-Galphao interaction; shares compounds with RGS16-Gao; bead-based flow cytometry, RGS16-Galphao binding; actives lie on both sides; response (% of control binding), % at 10 µM; 4% of 1,700 active; AID 1838; in the data active = response below about 74% or above about 130%; inactive = in between;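 note: Galphao activated as the GDP aluminium fluoride complex binding bead-coupled RGS16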
RGS4-Gao single – RGS4-Galphao interaction regulation, single point confirmation; 4% of 1,700 active; binding response (% of control), % at 10 µM; AID 1840; shares compounds with RGS16-Gao; RGS4-Galphao binding, multiplexed bead flow cytometry; actives lie on both sides; in the data active = binding response below about 74% or above about 130%; inactive = in between
RGS19-Gao conf – RGS19-Galphao interaction regulation, single point confirmation; AID 1841; shares compounds with RGS16-Gao; 5% of 1,700 active; bead-based flow cytometry RGS19-Galphao binding; actives lie on both sides; response (percent of control binding), % at 10 µM; in the data active = response below about 50% or above about 160%; inactive = in between;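 note: 100% = no compound control and 0% = blank background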
Active calls of the source: *; i = inactive; ? = inconclusive; · = no result shown; + = active, no number; [ ] = another dose, or the depositor's remark. Unless noted, the rule behind the calls is not given here.

SMILES	RGS7-Gao reg	RGS4-Gao reg	Avidin bead fluor	GSH fluor	RGS8-Gao	RGS16-Gao	Avidin counter	RGS8-Gao confirm	RGS7-Gao single	RGS16-Gao conf	RGS4-Gao single	RGS19-Gao conf	others
O=C(O)c1cc(S(=O)(=O)N2CCOCC2)ccc1N1CCOCC1	101	99	10	17	101	99	·	·	·	·	·	·
NNc1ncnc2scc(-c3ccc(Cl)cc3)c12	140	138	2	9	149*[activator]	146	0	100	93	101	97	77	RGS-Gao=138*
COC(=O)c1ccccc1NC(=S)N(Cc1ccc2c(c1)OCO2)Cc1cc2ccc(C)cc2[nH]c1=O	103	105	16	8	105	107	·	·	·	·	·	·
CCOC(=O)c1cccc(-n2c(C)nc3ccccc3c2=O)c1	100	96	13	29	91	73	·	·	·	·	·	·
CC(=O)Nc1ccc(NC(=O)c2ccco2)cc1	85	83	8	15	69	-100*	-1	102	97	102	101	94	RGS-Gao=83*
O=C(Nc1ccc([N+](=O)[O-])cc1)Nc1ccc(Cl)cc1F	-4.6*	11*	-2	24	4.4*	-52	0	100	102	102	99	102
O=C(CN1CCN(c2ccccc2O)CC1)NCCCc1ccccc1	99	99	12	10	102	102	·	·	·	·	·	·
Cc1ccc(C(=O)C(OC(=O)CCC(=O)Nc2cccc(C)c2)c2ccccc2)cc1 (configuration not stated)	98	96	34	20	99	99	·	·	·	·	·	·
COc1ccc(Cn2nnnc2C(c2cc3cc(C)ccc3[nH]c2=O)N2CCOCC2)cc1 (configuration not stated)	98	98	15	23	99	99	·	·	·	·	·	·
Cc1ccc2nc(-c3ccc(NC(=O)CN4C(=O)c5ccccc5C4=O)cc3)sc2c1	108	100	11	19	99	100	·	·	·	·	·	·
O=c1cc(CSc2nnc(COc3ccccc3)n2-c2ccccc2)c2ccccc2[nH]1	-15*	-76*	-2	14	104	28	-2	100	91	99	96	91
O=Cc1ccc(O)c(O)c1	82	84	7	19	88	83	·	·	·	·	·	·
CC1CCCC(C)N1c1nnc(N)s1 (configuration not stated)	55	53	2	12	57*	20*	0	102	102	103	104	104	RGS-Gao=53*
CC(=O)Oc1ccc(C2OC(=O)c3ccccc3N2C(C)=O)cc1 (configuration not stated)	·	·	·	40	106	·	0	98	97	96	98	100
CCCCc1ccc(NC(=S)NCc2ccc(OC)cc2)cc1	96	96	9	11	98	95	·	·	·	·	·	·
O=C(OCCN1C(=O)c2ccccc2C1=O)c1cccs1	126	130	6	16	140	+	·	·	·	·	·	·	RGS-Gao=130*
COC(=O)c1ccccc1NC(=O)c1cnn2c(C)cc(C)nc12	101	102	12	24	102	108	·	·	·	·	·	·
CCN1CCN(C(=O)C2CCC(CNS(=O)(=O)c3ccccc3)CC2)CC1 (configuration not stated)	·	·	·	36	·	·	4	102	105	108	108	103
COc1ccc(C(=O)NC(=S)Nc2ccc3oc(=O)ccc3c2)cc1OC	116	121	4	18	138	243*[activator]	-2	106	108	107	108	106	RGS-Gao=121*
Cc1ccc(S(=O)(=O)N(C)C)cc1NC(=O)c1ccncc1	102	103	11	15	99	101	·	·	·	·	·	·
CCN=C1SC(CC(=O)NCC)C(=O)N1CC (configuration not stated)	213*[activator]	259*[activator]	74*	43	118	519	-1	99	104	103	100	106
COC(=O)c1ccc2c(=O)[nH]c(CSc3nnc(C(F)(F)F)n3C)nc2c1	90	90	6	4	81	16*	3	103	100	106	104	100	RGS-Gao=90*
COc1cccc(Cn2c(C3CC3)nc3ccc(NC(=O)c4ccco4)cc3c2=O)c1	579*[activator]	77	603*	9	76	134	0	102	106	104	102	99	RGS-Gao=77*
Cn1ccnc1SCC(=O)n1c2c(c3ccccc31)CCCC2	60	60	1	9	55*	16	0	100	94	101	96	97	RGS-Gao=60*
c1ccc(Oc2cc(-c3ccccc3)nc(-c3ccccc3)n2)cc1	18*	27*	4	10	39*	19*	0	97	97	95	97	105
SMILES	RGS7-Gao reg	RGS4-Gao reg	Avidin bead fluor	GSH fluor	RGS8-Gao	RGS16-Gao	Avidin counter	RGS8-Gao confirm	RGS7-Gao single	RGS16-Gao conf	RGS4-Gao single	RGS19-Gao conf	others
CC1=CC=CC2=NC(=O)CC(C)(C(=O)O)N12 (configuration not stated)	104	101	8	18	98	99	·	·	·	·	·	·
Cc1ccc(C2=NN3C(=O)c4ccccc4C3C2)cc1 (configuration not stated)	?	26*	1	·	64	40	-2	102	98	102	101	113
CCc1cccc2c(C(=O)C(F)(F)F)cn(CC(=O)N3CCOCC3)c12	?	101	8	12	102	104	·	·	·	·	·	·
CC1Cc2cc(/C(O)=C3/C(=O)C(=O)N(CC4CCCO4)C3c3ccco3)ccc2O1 (configuration not stated)	186*[activator]	115	110*	24	101	107	-1	102	91	102	98	114	RGS-Gao=115*
COc1cccc(NC(=O)c2cc(CN3C(=O)c4ccccc4C3=O)ccc2OC)c1	94	105	9	4	80	79	·	·	·	·	·	·
CC(C)Oc1ccc(C(CC(=O)O)NC(=O)c2cccs2)cc1 (configuration not stated)	·	·	·	30	·	·	2	94	81	88	86	90
